Compound activity as filed in PubChem BioAssay.
TrxR1 substrate: is turned over as a substrate by rat TrxR1 | Potency, µM (titrated, usually from 114 µM), without a hit: at the top dose activity change, negative = substrate turnover | AID 588456 | purified TrxR1 substrate turnover, NADPH consumption readout | 390,000 tested, 0.01% active | O89049; further: nearly all actives have a fitted effect of over 50% in size
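Rat TrxR1, dispensed at 90 nM, was prereduced with 400 uM NADPH (final) for 5 min at ~22 deg C, then incubated with compound 15 min before 400 uM selenite. A first-read NADPH fluorescence drop versus no-compound background flagged substrates.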
Eya2 phos inh: inhibitors of human Eya2 phosphatase activity. AID 488837. 330,000 tested, 0.006% active. O00167. recombinant Eya2, OMFP fluorescence dephosphorylation (OMFP is methylfluorescein phosphate). Potency, µM (highest dose often 76.9 µM), for inactives: at the top dose activity, negative = inhibition, usual class: inhibitors
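Eya2 (0.2 uM) preincubated 10 min at ambient with compound, then OMFP substrate added at 50 uM; 10 min reaction in 50 mM HEPES pH 7.5, 50 mM NaCl, 5 uM MgCl2, 0.05% BSA, 1 mM DTT. Fluorescence read at Ex 485/Em 525 nm.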
mIDH1 inhibitor: inhibitors of human mutant IDH1 R132H. 390,000 tested, 0.093% active. O75874. Potency, µM (doses to about 76.6 µM), without a hit: at the top dose activity change, negative = inhibition, most hits filed as inhibitors. IDH1-R132H enzyme, NADPH consumption, diaphorase/resazurin fluorescence. AID 602179; further: nearly all actives have a fitted effect of over 65% in size
Target sequence (O75874 whole entry R132H, stated change not applied): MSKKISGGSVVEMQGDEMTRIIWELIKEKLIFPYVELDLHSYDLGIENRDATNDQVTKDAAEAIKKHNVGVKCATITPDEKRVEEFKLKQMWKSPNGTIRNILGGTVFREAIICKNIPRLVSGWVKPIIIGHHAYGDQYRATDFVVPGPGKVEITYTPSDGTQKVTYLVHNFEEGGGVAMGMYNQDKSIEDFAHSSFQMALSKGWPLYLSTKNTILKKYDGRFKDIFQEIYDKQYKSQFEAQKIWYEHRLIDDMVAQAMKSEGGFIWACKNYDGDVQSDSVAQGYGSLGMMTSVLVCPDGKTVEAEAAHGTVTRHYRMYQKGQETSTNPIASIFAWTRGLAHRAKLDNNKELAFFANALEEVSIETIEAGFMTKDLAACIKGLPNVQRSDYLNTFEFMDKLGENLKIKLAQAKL
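IDH1-R132H (0.5 ug/mL) preincubated 30 min with compound, then NADPH (0.016 mM) and alpha-KG (2 mM) added; 80 min at RT, pH 7.5. Remaining NADPH coupled via diaphorase/resazurin to fluorescence (540/590 nm); concentration-response curves normalized to no-enzyme control.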
rTrxR1 inhibitor: inhibitors of rat thioredoxin reductase 1 | O89049 | 390,000 tested, 1% active | Potency, µM (doses to about 114 µM), for inactives: at the top dose activity change, negative = inhibition, hits mostly inhibitors | AID 588453 | recombinant rTrxR1, NADPH fluorescence consumption, selenite substrate; further: nearly all actives have a fitted effect of over 65% in size
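Rat TrxR1 (90 nM in the dispensed reagent) was pre-reduced with 400 uM NADPH for 5 min at room temperature, then incubated with compound for 15 min. After 400 uM selenite was added, NADPH fluorescence (Ex 340/Em 450 nm) was followed for 8 min.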
RGS4 inhibitor: blocks human RGS4-accelerated GTP hydrolysis; Potency, µM (doses to about 114 µM), inactives show top-dose activity change, negative = inhibition, most hits filed as inhibitors; P49798; Transcreener GDP fluorescence polarization, RGS4-accelerated GTP hydrolysis; 390,000 tested, 0.039% active; further: nearly all actives have a fitted effect of over 75% in size
Target sequence (P49798 whole entry, looked up): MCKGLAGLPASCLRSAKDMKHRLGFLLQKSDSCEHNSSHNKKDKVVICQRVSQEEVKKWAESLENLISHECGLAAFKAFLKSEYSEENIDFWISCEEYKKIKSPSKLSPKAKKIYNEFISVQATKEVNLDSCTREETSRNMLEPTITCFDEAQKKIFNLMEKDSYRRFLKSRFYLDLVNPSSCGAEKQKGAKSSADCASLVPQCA
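MLSMR compounds (23 nl, pin-transferred) preincubated 10 min at room temperature with a 500nM (2x) first reagent, then RGS4 at 900nM (2x) plus Transcreener GDP mix added; fluorescence polarization (620/688 nm) read before and after 90 min at 30 °C.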
The depositor's hits bear a star; ? = inconclusive; nt = no result shown; ! = repeats disagree; [ ] = dose if it differs, or a comment. This is a sample that favours compounds with a hit; in the whole collection about 1.1% have one here. The call rests on the fitted dose curve; in most records, active means well fitted curve in the direction sought with a large enough effect; inconclusive means small, poorly fitted or top-dose-only effect, or another doubt; inactive means no such curve, though single readings can be large; an effect the other way counts as inactive or inconclusive. On the % scale 0 is the no-effect control and ±100 the full control effect; potency means the concentration at half of the fitted maximal effect.

SMILES	TrxR1 substrate	Eya2 phos inh	mIDH1 inhibitor	rTrxR1 inhibitor	RGS4 inhibitor
NN/C(=C\[N+](=O)[O-])Nc1ccccc1	0%	13%	-2%	16µM*	-22%
O=C(CCc1ccccc1)NN1C(=O)C2C3C=CC(O3)C2C1=O (stereo unspecified)	-8%	-4%	-5%	45µM*	-13%
CCCSc1oc(-c2cccs2)nc1S(=O)(=O)c1ccc(C)cc1	18%	nt	14%	14%	3%
Cc1ccc(C)c(NC(=O)c2nc(Cl)ccc2Cl)c1	-4%	-4%	-9%	8%	-5%
CC1(C)CC(=O)C2=C(C1)N(c1ccccc1)C(N)=C(C#N)C2c1cccnc1 (stereo unspecified)	2%	0%	-4%	79µM*	1%
Cc1cccc(CS(=O)(=O)Cc2ccc(C(=O)NC(C)c3ccccc3)o2)c1 (stereo unspecified)	3%[57.1 µM]	-3%	3%	-1%[57.1 µM]	-17%[56.9 µM]
COc1ccc(CNCC(O)COc2cccc3c2OC(C)(C)C3)cc1 (stereo unspecified)	-3%[57.1 µM]	6%	7%	6%[57.1 µM]	-41%
O=C(Cn1c(=O)c2cccn2c2ccccc21)NCCc1ccc(Cl)cc1	10%	-1%	5%	18%	-29%
COc1cc2c(cc1OC)C(C)N(C(=O)c1cc3c(=O)oc4ccc(C)cc4c3s1)CC2 (stereo unspecified)	25%	-1%	-4%	79µM*	15%
CC(C)c1nnc(NC(=O)c2nc(SCc3ccc(F)cc3)ncc2Cl)s1	1%	nt	-21%	22%	-13%
Cc1ccc2nc(-c3ccccc3F)c(Nc3ccc(Cl)cc3)n2c1	94%	nt	-7%	15%	25%
COCc1[nH]c(=S)c(C#N)cc1C(=O)OC	1%[57.1 µM]	-7%	8%	14µM*	?
Cn1cnc([N+](=O)[O-])c1Oc1cccc2ccccc12	-5%	-1%	4%	8.9µM*	-18%
Oc1cccc(C2c3[nH]c4ccccc4c3CCN2Cc2ccc3c(c2)CCO3)c1 (stereo unspecified)	7%[57.1 µM]	-6%	-4%	13%[57.1 µM]	-11%
CN(C)c1ccc(NC2=C(Cl)C(=O)c3ccccc3C2=O)cc1	4%	-15%	9%	2.8µM*	-6%
COc1cc(NS(=O)(=O)c2c(C)[nH]c(C)c2C(=O)N2CCCC2)cc(OC)c1OC	0%	0%	1%	17%	-22%[56.9 µM]
COc1cccc(NC(=O)Cn2c(=O)n(CCC(=O)NC3CCN(Cc4ccccc4)CC3)c(=O)c3ccccc32)c1	-2%	-1%	-17%	12%	19%[11.4 µM]
Cc1oc(-c2ccc(Cl)cc2)nc1CS(=O)CC(=O)NC1CC1 (stereo unspecified)	-4%	10%	3%	3%	0%
CC1CCCC(NC(=O)CSc2n[nH]c(N)n2)C1C (stereo unspecified)	-4%	-6%	0%	4%[57.1 µM]	-2%
CCn1c(=N)n(CC(=O)c2cccc([N+](=O)[O-])c2)c2ccccc21	-5%	4%	1%	8%	4%
O=C(CCc1ccccc1)NNC(=O)CCc1ccccc1	6%	-13%	1%	20%	-1%
Cc1cc(C(=O)c2ccccc2)c(NC(=O)CCl)s1	-7%	-2%	-3%	20µM*	-29%
CC1CC=C2C(C#N)=C(N)C(C#N)(C#N)C(c3cccs3)C2C1 (stereo unspecified)	10%[57.1 µM]	13%	21µM*	?	-46%
CCOC(=O)c1ccc(N2C(=O)CC(Sc3nnc(C)s3)C2=O)cc1 (stereo unspecified)	6%	11%	2%	5.6µM*	-49%
c1ccc(COc2ncnc3c2ncn3CCCNCc2ccccn2)cc1	-3%	nt	-14%	-23%	-5%
SMILES	TrxR1 substrate	Eya2 phos inh	mIDH1 inhibitor	rTrxR1 inhibitor	RGS4 inhibitor
COC1=C/C(=C/c2c(O)c(C#N)c3ccccn23)C=CC1=O	-7%	11%	-8%	13µM*	-2%
O=C(NC(=S)Nc1cnc2ccccc2c1)c1ccccc1	8%	-9%	1%	?	-36%
CCOc1ccc(NC(=O)c2nc(SCc3ccccc3F)ncc2Cl)cc1	2%	nt	nt	18%	nt
O=C(CCl)Nc1cc(-c2ccccc2)nn1-c1ccccc1	2%	25%	8%	22µM*	-13%
Cc1c(C(=O)Nc2ccc(Br)cc2)cnn1C	-10%	-2%	10%	-17%	-12%
O=C1c2ccc3c4c(ccc(c24)C(=O)N1CCCCO)C(=O)N(CCCCO)C3=O	3%	-10%	1%	40%	10%
CCCC(=O)N(C1CC(C)C(C#N)(C#N)C1(C#N)C#N)N(C)C (stereo unspecified)	13%[57.1 µM]	2%	7%	2.5µM*	?
CC(=O)/C(=C/c1ccccc1)C(=O)Nc1ccccc1C	-1%	?	5%	25µM*	-35%
CC(C)Cn1cnc2c(Sc3c([N+](=O)[O-])ncn3C)nc(N)nc21	-8%	nt	-3%	2µM*	28%
CN(C)CCN(Cc1ccccc1)S(=O)(=O)c1ccc(-c2ccc(=O)[nH]n2)s1	11%	0%	0%	40µM*	7%[11.4 µM]
c1cncc(CNc2cccc(-c3nc4ccccc4[nH]3)c2)c1	21%[57.1 µM]	-5%	9%	16%[57.1 µM]	1%
Cc1ccc(N2C(=O)c3n[nH]c(C)c3C2c2ccccc2Cl)cc1 (stereo unspecified)	-5%	nt	-12%	4%	21%
COc1ccc(NC(=O)Cn2cc(S(=O)(=O)Cc3ccc(F)cc3)c3ccccc32)cc1OC	-6%	nt	-22%	3%	-1%
c1cncc(-c2nnc(-c3cccnc3)nn2)c1	-20%	1%	18%	13%[57.1 µM]	-32%[11.4 µM]
CC1=C(C(=O)N2CCOCC2)CC(CC(=O)NC(c2ccccc2)c2ccccc2)C(=O)N1Cc1ccc(C(C)(C)C)cc1 (stereo unspecified)	nt	nt	-5%	nt	nt
O=C(CCl)Nc1ccccc1C(=O)c1ccccc1	-10%	0%	-6%	20µM*	16%
O=Cc1[nH]c2ccccc2c1N(C(=O)CCl)c1ccccc1	6%[57.1 µM]	-8%	1%	3.5µM*	-5%
O=c1c(Cl)c(Cl)cnn1-c1ccccc1	5%	-14%	8%	14µM*	-1%[11.4 µM]
Cc1c(/C=N/NC(=O)c2ccc(O)cc2)c2ccccn2c1C(=O)c1ccc(F)cc1	-13%	0%	0%	13%[57.1 µM]	-51%
Cc1nc2ccccc2n1CCC(=O)O	-5%	-9%	3%	-8%	23%
Cc1ccccc1C(=O)NC(CC(C)C)C(=O)NCC(C)(C)N1CCOCC1 (stereo unspecified)	-3%	1%	-1%	0%	-1%
CC1=C(CC(=O)O)c2cc(F)ccc2/C1=C/c1ccc(S(C)=O)cc1 (stereo unspecified)	-4%	-21%	-15%	35µM*	-15%
Cc1c(Cl)sn(-c2ccc(Cl)cc2)c1=O	-12%	-17%	0%	5µM*	-120%
O=C(NCc1ccccc1)C1(C(F)(F)F)C/C(=C\Cc2ccccc2)CCCO1 (stereo unspecified)	-11%	nt	nt	-23%	2%
Cc1nc([N+](=O)[O-])c(Br)n1CC(=O)c1ccc(F)cc1	6%	-3%	0%	2.5µM*	7%
